Assay results published in paper PMC4336329 (PLoS ONE, 2015).
The campaign covered roughly 310,000 compounds. About 14,000 (4.5%) showed an effect of 50% or more. The effect is printed as a negative number. The entries come from a sample that favours strong results as a whole.

molecular target: human ether-à-go-go-related gene (hERG) potassium channel (human, UniProt Q12809); experiment: primary screen, population patch clamp on CHO cells stably expressing hERG; higher = less effect of the substance
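Also: peak tail current of the secondary pulse compared with the same well before compound.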

human ether-à-go-go-related gene (hERG) potassium channel, sequence (Q12809 whole entry, looked up): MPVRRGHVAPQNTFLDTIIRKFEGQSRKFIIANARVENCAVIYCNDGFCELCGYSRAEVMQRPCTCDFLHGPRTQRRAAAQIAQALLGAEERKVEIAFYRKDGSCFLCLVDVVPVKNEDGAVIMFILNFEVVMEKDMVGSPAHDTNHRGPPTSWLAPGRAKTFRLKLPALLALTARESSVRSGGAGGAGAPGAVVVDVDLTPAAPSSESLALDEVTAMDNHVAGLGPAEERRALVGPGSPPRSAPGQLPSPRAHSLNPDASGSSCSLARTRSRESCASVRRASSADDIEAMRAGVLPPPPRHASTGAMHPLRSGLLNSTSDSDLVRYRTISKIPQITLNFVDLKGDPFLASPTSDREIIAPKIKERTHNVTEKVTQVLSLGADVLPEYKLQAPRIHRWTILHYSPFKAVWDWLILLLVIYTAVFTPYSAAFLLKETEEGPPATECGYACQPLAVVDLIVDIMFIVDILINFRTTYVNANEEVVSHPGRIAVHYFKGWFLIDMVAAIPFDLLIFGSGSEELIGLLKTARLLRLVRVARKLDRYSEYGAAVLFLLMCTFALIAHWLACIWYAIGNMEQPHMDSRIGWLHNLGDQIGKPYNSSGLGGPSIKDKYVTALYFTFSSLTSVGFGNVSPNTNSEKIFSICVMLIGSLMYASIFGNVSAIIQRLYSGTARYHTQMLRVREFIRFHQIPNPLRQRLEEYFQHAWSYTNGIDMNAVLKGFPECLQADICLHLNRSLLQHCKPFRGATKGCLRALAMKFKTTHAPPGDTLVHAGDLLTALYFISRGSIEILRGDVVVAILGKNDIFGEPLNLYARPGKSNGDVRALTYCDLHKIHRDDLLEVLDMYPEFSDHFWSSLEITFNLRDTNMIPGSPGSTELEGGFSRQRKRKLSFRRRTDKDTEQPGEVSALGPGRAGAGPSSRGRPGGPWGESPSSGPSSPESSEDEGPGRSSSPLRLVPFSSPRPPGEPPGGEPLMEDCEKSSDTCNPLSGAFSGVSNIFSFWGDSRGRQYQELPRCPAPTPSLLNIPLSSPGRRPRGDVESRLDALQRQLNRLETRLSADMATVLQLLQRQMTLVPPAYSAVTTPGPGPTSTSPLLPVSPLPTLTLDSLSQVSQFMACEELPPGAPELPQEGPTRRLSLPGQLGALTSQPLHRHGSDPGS

Compound	hERG current change (%, negative = inhibition) at 10uM [%]
Cc1ccccc1-n1ncc2c1CC(C)(C)CC2NC(=O)CN1CCCC1=O (centres unmarked)	9.7
Cc1coc2c(C)c3oc(=O)c(CCC(=O)NCCCn4ccnc4)c(C)c3cc12	-44.4
COc1ccc(CC(=O)Nc2nc3ccc(F)cc3s2)cc1S(=O)(=O)N1CCOCC1	-19.4
c1cncc(CNc2nc(-c3cccnc3)nc3ccccc23)c1	-25.3
O=C(O)CCN=C1CCCc2ccccc2N1	7.26
O=C(O)COCC(=O)NCc1csc2ccccc12	2.75
COc1cccc(N2CCN(C(=O)c3ccc(CS(=O)Cc4ccccc4Cl)o3)CC2)c1 (centres unmarked)	-70.7
NC(=S)N/N=C1/CCSc2ccc3ccccc3c21	-23.4
COC(=O)CCC(=O)NC1CC(C)(C)Cc2c1cnn2-c1ccccc1 (centres unmarked)	-12
Cc1[nH]c2c(C(=O)N3CCCC(CCC(=O)NCc4ccccc4F)C3)cccc2c1C (centres unmarked)	3.39
Cc1ccc2c(c1)N(CC(=O)N1CCCc3ccccc31)C(=O)CO2	-8.16
CC1CC(C)CN(C(=O)CCc2ccccc2)C1 (centres unmarked)	-2.16
O=C(NCCc1c[nH]c2ccccc12)/C(=C\c1cccnc1)NC(=O)c1ccccc1Br	-65.1
Cc1ccccc1NC(=O)/C(C#N)=C\c1cccnc1	-16.3
Oc1ccc(/C=N/N=C(c2ccccc2)c2ccccc2)c(O)c1O	8.49
CCOc1ccc(S(=O)(=O)N2CCN(C(=O)c3ccncc3)CC2)cc1	4.67
CCn1c(COc2ccc(=O)n(-c3ccccc3)n2)nnc1SCc1ccc(C)cc1	-59.9
COc1cc(-c2nc(=S)[nH][nH]2)cc(OC)c1OC	5.94
CCOC(=O)C1CCN(C(=O)C2CCCN(c3ncnc4c3nc3n4CCCCC3)C2)CC1 (centres unmarked)	-34.1

Compound	hERG current change (%, negative = inhibition) at 10uM [%]
COc1ccc(S(=O)(=O)Nc2ccccc2-c2nc3ccccc3[nH]c2=O)cc1	-9.79
O=C(CSc1nnc(-c2cccnc2)n1CCN1CCCCC1)Nc1cccc(Cl)c1	-79.8
O=S(=O)(NCC(c1cccnc1)N1CCN(Cc2ccccc2)CC1)c1ccc(F)cc1 (centres unmarked)	-65
CCCn1c(NC(=O)C2CCN(C(=O)c3ccccc3C)CC2)nc2ccccc21	-16
COCCCn1c(C(=O)NC2CCCCC2C)cc2c(=O)n3cccc(C)c3nc21 (centres unmarked)	-12
CC(C)CCn1nnnc1CN1CCN(C(=O)c2ccco2)CC1.Cl	16.8
CCc1ccc2[nH]c(=O)c(CN(CCN(C)C)C(=S)NCc3ccco3)cc2c1	-52
CCn1c(=O)c2sccc2n2c(CCCC(=O)NCCc3ccc(S(N)(=O)=O)cc3)nnc12	-4.96
CCOC(=O)N1CCC(N2CCCC(C(=O)c3cc(C)c(OC)c(C)c3)C2)CC1 (centres unmarked)	-57.3
CC(C)CN1CCN(Cc2cc3ccccc3[nH]2)CC1CCO (centres unmarked)	-8.69
CCCCNC(=S)NNC(=O)c1cc(-c2cccnc2)nc2ccccc12	-7.41
CN(C(=O)Cn1nnc(-c2ccc(F)cc2)n1)C1CCS(=O)(=O)C1 (centres unmarked)	-2.38
Cc1nnc(NC(=O)c2ccc(S(=O)(=O)N3CC(C)CC(C)C3)cc2)o1 (centres unmarked)	5.33
O=C(CSc1nc2ccccc2nc1N1CCOCC1)Nc1ccccc1F	-4.19
CCOC(=O)c1cc(-c2ccccc2)nn1CC1CC(c2cccnc2)=NO1 (centres unmarked)	3.47
CCCCOc1ccc(C(C)(O)CCN2CCOCC2)cc1 (centres unmarked)	-2.97
COc1cc(C=O)ccc1OS(=O)(=O)c1ccccc1[N+](=O)[O-]	4.1
O=C(COc1ccccc1)Nc1cc(S(=O)(=O)N2CCOCC2)ccc1N1CCCC1	-8.47
O=C(COC(=O)c1ncc(Cl)c(Cl)c1Cl)NNC(=O)c1ccccc1	-1.26

Compound	hERG current change (%, negative = inhibition) at 10uM [%]
O=C1N=C(N2CCN(Cc3ccccc3)CC2)S/C1=C/c1cccs1	-41.1
Cc1ccnc(NC2CCCCC2)c1	20.4
COc1ccc(CN2CCC(CO)(Cc3ccccc3C(F)(F)F)CC2)c(F)c1	-67.3
Cn1c(CN2CCCC(C(=O)c3ccc4c(c3)OCO4)C2)nc2ccccc21 (centres unmarked)	-70.5
OC(CNCc1ccco1)Cn1c2ccccc2c2ccccc21 (centres unmarked)	-58.4
NC1=NC[C@@H](Cc2ccc(O)cc2)N1CCc1cccc(F)c1	5.43
CCn1c(N2CCN(C(=O)/C=C/c3ccccc3)CC2)nc2ccccc21	-80.8
C=CCc1cccc2cc(C(=O)N(CC)CC)c(=O)oc12	-6.47
COc1cc(NC(=S)NCCC(c2ccccc2)c2ccccc2)cc(OC)c1	3.35
Cc1cccc(-c2c3c(=O)n(C)c(=O)n(C)c3cn2-c2ccccc2O)c1	1.06
Cc1ccc(C2N(c3ccccc3)C(=S)N3CCCN23)cc1 (centres unmarked)	7
COc1ccc(C(=O)NCc2nnc(SCCOc3ccccc3)n2C)cc1	-15.5
COc1ccc(NC(=O)CSc2nnc(C3CCCCC3)n2N)cc1OC	21.9
O=C(CCNS(=O)(=O)c1ccccc1)NNC(=O)COc1ccc(Cl)cc1	2.29
CCc1ccccc1Nc1nc(-c2cccnc2)cs1	-3.32
CCOCCCNC(=O)c1cc2c(s1)-c1ccccc1SC2	-5.28
Cc1ccc(-n2c(=O)c3c(C)c(C)sc3n(Cc3cc(=O)n4ccccc4n3)c2=O)cc1C	-4.43
Cc1ccc(CNC(=O)CSc2nc3c(sc4ccccc43)c(=O)n2CCCN2CCCC2)cc1	-82.8
